The nature of experiment [1]: BSK_MyoF_SRB: Viability Assessment in the BioMAP Diversity Plus: MyoF Assay (AID 2284267).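 Also: total protein by SRB absorbance in parallel cultures as cytotoxicity measure.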 As to conditions: primary human lung fibroblasts. The procedure, abridged:
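Human lung fibroblasts dosed with chemical and assessed 24 h later for overt cytotoxicity in parallel cultures. Total protein quantified by sulforhodamine B staining (0.1% SRB after 10% TCA fixation), read at 560 nm, analysed in positive direction versus DMSO baseline.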

Read-out in experiment [2]: Matrix Metallopeptidase 1 (MMP1), MMP1 (gene 4312)
Put plainly: BSK_MyoF_MMP1: BioMAP Diversity Plus: MyoF Assay for Matrix Metallopeptidase 1 (MMP1) Biomarker Activity (AID 2284268). As to conditions: primary human lung fibroblasts. The procedure, abridged: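 Fibroblasts from human lung receive compound for 24 h before ELISA quantitation of MMP1. DMSO serves as baseline, and the endpoint is fitted for signal gain.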

Read-out in experiment [3]: TIMP metallopeptidase inhibitor 1 (TIMP1), TIMP1 (gene 7076)
Put plainly: BSK_MyoF_TIMP1: BioMAP Diversity Plus: MyoF Assay for TIMP metallopeptidase inhibitor 1 (TIMP1) Biomarker Activity (AID 2284269). As to conditions: primary human lung fibroblasts. The procedure, abridged: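 Primary human lung fibroblasts, MyoF multiplex system; chemical exposure 24 h; TIMP-1 by ELISA; positive fitting direction vs DMSO control.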

Read-out in experiment [4]: Matrix Metallopeptidase 3 (MMP3), MMP3 (gene 4314)
Put plainly: BSK_BF4T_MMP3: BioMAP Diversity Plus: BF4T Assay for Matrix Metallopeptidase 3 (MMP3) Biomarker Activity (AID 2284271). As to conditions: primary human bronchial epithelial cells with fibroblasts. An outline of the steps:
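Co-culture of human bronchial epithelial cells and dermal fibroblasts dosed 24 h; MMP-3 measured by ELISA, positive-direction fit versus DMSO. Cytotoxicity tracked by SRB total-protein staining (560 nm) in parallel cultures.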

Read-out in experiment [5]: Plasminogen Activator Inhibitor-1 (PAI1), SERPINE1 (gene 5054)
Description: BSK_BF4T_PAI1: BioMAP Diversity Plus: BF4T Assay for Plasminogen Activator Inhibitor-1 (PAI1) Biomarker Activity (AID 2284273). As to conditions: primary human bronchial epithelial cells with fibroblasts. An outline of the steps: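 Co-culture of human bronchial epithelial cells and dermal fibroblasts exposed to compound for 24 h. PAI-1 measured by ELISA; activity fitted in positive direction versus DMSO. Parallel SRB staining assessed overt cytotoxicity.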

A short description of experiment [6]: BSK_BF4T_SRB: Viability Assessment in the BioMAP Diversity Plus: BF4T Assay (AID 2284274). The note with it: primary human bronchial epithelial cells with fibroblasts. The procedure, abridged:
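Co-culture of human bronchial epithelial cells and dermal fibroblasts (BioMAP BF4T) exposed 24 h. Total protein by sulforhodamine B staining (0.1% SRB after 10% TCA fixation, 560 nm) in parallel cultures; fitted vs DMSO.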

Read-out in experiment [7]: Interleukin-8 (IL8), CXCL8 (gene 3576)
Put plainly: BSK_IMphg_IL8: BioMAP Diversity Plus: IMphg Assay for Interleukin-8 (IL8) Biomarker Activity (AID 2284277). As to conditions: primary human endothelial cells with macrophages. The procedure, abridged: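 Co-culture of human venular endothelial cells and macrophages exposed to chemicals for 24 h; IL-8 quantified by ELISA and compared against the DMSO baseline, with SRB total-protein staining in parallel cultures for cytotoxicity.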

Read-out in experiment [8]: Intercellular Adhesion Molecule 1 (ICAM1), ICAM1 (gene 3383)
Description: BSK_BE3C_ICAM1: BioMAP Diversity Plus: BE3C Assay for Intercellular Adhesion Molecule 1 (ICAM1) Biomarker Activity (AID 2284278).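 As to outcome: cell-surface ICAM-1 protein level quantified by ELISA.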 The note with it: primary human bronchial epithelial cells. The procedure, abridged: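 Primary human bronchial epithelial cells were exposed to compound for 24 h, after which cell-surface ICAM-1 was quantified by ELISA. Activity was fitted in the gain-of-signal direction against DMSO as negative control and baseline.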

Read-out in experiment [9]: Interferon-inducible T-cell alpha chemoattractant (ITAC), CXCL11 (gene 6373)
Description: BSK_BE3C_ITAC: BioMAP Diversity Plus: BE3C Assay for Interferon-inducible T-cell alpha chemoattractant (ITAC) Biomarker Activity (AID 2284279). The note with it: primary human bronchial epithelial cells. The procedure, abridged: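 Steps: dose human bronchial epithelial cells with chemical; incubate 24 h; measure I-TAC by ELISA; fit endpoint in positive direction against DMSO control. Cytotoxicity was checked in parallel cultures by SRB staining at harvest.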

Read-out in experiment [10]: Interleukin-8 (IL8), CXCL8 (gene 3576)
Put plainly: BSK_BE3C_IL8: BioMAP Diversity Plus: BE3C Assay for Interleukin-8 (IL8) Biomarker Activity (AID 2284280). As to conditions: primary human bronchial epithelial cells. The procedure, abridged:
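Primary human bronchial epithelial cells (BE3C system) exposed 24 h; IL-8 measured by ELISA and fitted in positive direction versus DMSO. Overt cytotoxicity assessed by SRB total-protein staining in parallel cultures.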

Read-out in experiment [11]: Epidermal growth factor receptor (EGFR), EGFR (gene 1956)
Description: BSK_BE3C_EGFR: BioMAP Diversity Plus: BE3C Assay for Epidermal growth factor receptor (EGFR) Biomarker Activity (AID 2284281). The note with it: primary human bronchial epithelial cells. An outline of the steps:
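Human primary bronchial epithelial cells (BE3C system) dosed with chemicals; EGFR measured by ELISA at 24 h, fitted in the positive direction relative to DMSO. Cytotoxicity tracked in parallel cultures by SRB total-protein staining.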

Read-out in another experiment: KRT18 (gene 3875)
Put plainly: BSK_BE3C_Keratin818: BioMAP Diversity Plus: BE3C Assay for Keratin 818 Biomarker Activity (AID 2284282). As to conditions: primary human bronchial epithelial cells. An outline of the steps:
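Human primary bronchial epithelial cells in the BE3C system were exposed to test chemical for 24 h, then Keratin 8/18 was quantified by ELISA. Activity was fitted in the positive direction against DMSO as negative control and baseline.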

Read-out in experiment [12]: Matrix Metallopeptidase 9 (MMP9), MMP9 (gene 4318)
Put plainly: BSK_BE3C_MMP9: BioMAP Diversity Plus: BE3C Assay for Matrix Metallopeptidase 9 (MMP9) Biomarker Activity (AID 2284283). The note with it: primary human bronchial epithelial cells. An outline of the steps: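 Endpoint is the ELISA MMP-9 signal in human primary bronchial epithelial cultures taken 24 h after chemical dosing. DMSO serves as negative control and baseline, with gain-of-signal fitting.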

Read-out in experiment [13]: Plasminogen activator inhibitor-1 (PAI1), SERPINE1 (gene 5054)
Description: BSK_CASM3C_PAI1: BioMAP Diversity Plus: CASM3C Assay for Plasminogen activator inhibitor-1 (PAI1) Biomarker Activity (AID 2284284).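 Also: PAI-1 protein level measured by ELISA 24 h after dosing.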 As to conditions: primary human coronary artery smooth muscle cells.

Read-out in experiment [14]: Monocyte Chemoattractant Protein-1 (MCP1), CCL2 (gene 6347)
Description: BSK_hDFCGF_MCP1: BioMAP Diversity Plus: hDFCGF Assay for Monocyte Chemoattractant Protein-1 (MCP1) Biomarker Activity (AID 2284285). The note with it: primary human foreskin fibroblasts. The procedure, abridged:
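Human foreskin fibroblasts (hDFCGF system) were exposed to compound and secreted MCP-1 was measured by ELISA after 24 hours. Activity was fitted relative to DMSO. Cytotoxicity was checked by SRB total-protein staining in parallel cultures.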

Read-out in experiment [15]: Vascular cell adhesion molecule 1 (VCAM1), VCAM1 (gene 7412)
Put plainly: BSK_IMphg_VCAM1: BioMAP Diversity Plus: IMphg Assay for Vascular cell adhesion molecule 1 (VCAM1) Biomarker Activity (AID 2284286). As to conditions: primary human endothelial cells with macrophages. The procedure, abridged: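 Human venular endothelial cells co-cultured with macrophages; VCAM-1 quantified by ELISA 24 h after dosing, fitted in the positive direction against DMSO. Cytotoxicity was checked in parallel cultures by SRB total-protein staining (0.1% SRB after 10% TCA fixation, 560 nm).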

Read-out in experiment [16]: Tissue plasminogen activator (tPA), PLAT (gene 5327)
Put plainly: BSK_BF4T_tPA: BioMAP Diversity Plus: BF4T Assay for Tissue plasminogen activator (tPA) Biomarker Activity (AID 2284272). The note with it: primary human bronchial epithelial cells with fibroblasts. An outline of the steps:
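tPA level quantified by ELISA at 24 h post-treatment in bronchial epithelial/dermal fibroblast co-cultures, gain of signal scored against DMSO baseline. Parallel cultures stained with 0.1% SRB (560 nm) to flag overt cytotoxicity.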

Read-out in experiment [17]: Matrix Metallopeptidase 9 (MMP9), MMP9 (gene 4318)
Description: BSK_BF4T_MMP9: BioMAP Diversity Plus: BF4T Assay for Matrix Metallopeptidase 9 (MMP9) Biomarker Activity (AID 2284276). The note with it: primary human bronchial epithelial cells with fibroblasts. The procedure, abridged:
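Co-culture of human bronchial epithelial cells and dermal fibroblasts dosed for 24 h; MMP-9 quantified by ELISA and fitted upward versus DMSO. Cytotoxicity monitored in parallel cultures by SRB total-protein staining at the biomarker time point.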

The structures appear in SMILES notation. Several values for one entry are separate records, joined by “and”; a condition that tells them apart may be missing. Identical values can stand only once. More than one record can exist for a structure, and the calls need not agree. Activity calls are given as the source filed them. The calls were made as follows: active = hit-call score of the fitted dose curve at least 0.9, where 1 is the maximum; inactive = score below 0.9.

As a reminder, the AC50 is the midpoint of the concentration-response curve, whichever way the signal moves. On to `C=CC(=O)OCC(F)(F)C(F)(F)C(F)(F)C(F)(F)COC(=O)C=C`, for which the AC50 in [1] is 17.1 µM (active) and 18.2 µM (active); in experiment [3], 14.1 µM (active) and 18.7 µM (active); in [4], 55.4 µM (active) and 6.99 µM (active); in [8], 26.3 µM (active) and 25.9 µM (active); in experiment [9] it was 45.3 µM (active) and 39.4 µM (active); in experiment [10] it was 7.98 µM (active) and 7.77 µM (active). For the same molecule, the AC50 in experiment [11] is 7.87 µM (active) and 14.5 µM (active); with KRT18 (gene 3875) it was 10700 nM (active); in experiment [12], 7.28 µM (active) and 11.8 µM (active); in [13], 53.7 µM (active) and 53.4 µM (active); in [14], 7.35 µM (active) and 7.89 µM (active); in [15], 30.4 µM (active) and 23.4 µM (active). Moreover, the outcome (in experiment [2]; in experiment [5]; in experiment [6]; in experiment [7]; in the experiment with KRT18 (gene 3875)) was inactive.
In the case of `CCO[Si](CCC(F)(F)C(F)(F)C(F)(F)C(F)(F)C(F)(F)C(F)(F)F)(OCC)OCC`, the outcome in experiment [1], in experiment [2], in experiment [3], in [4], in experiment [16] and in [5] was inactive. The result in experiment [6], in experiment [7], in [8], in experiment [9], in experiment [10] and in [11] was inactive. For the same molecule, the outcome (with KRT18 (gene 3875); in experiment [12]; in experiment [13]; in experiment [14]; in experiment [15]) was inactive.
Turning to `FC1CC(F)(F)C(F)(F)C1(F)F` (stereo unspecified), the result in experiment [1], in experiment [2], in [3], in [4], in [5] and in [6] was inactive. Further, the result in experiment [17], in experiment [7], in experiment [8], in experiment [9], in experiment [10] and in [11] was inactive. In addition, the outcome (with KRT18 (gene 3875); in experiment [12]; in experiment [13]; in [14]; in [15]) was inactive.
`O=C(O)C(F)(F)C(F)(F)C(F)(F)F`: the result in experiment [1], in experiment [2], in [3], in experiment [4], in experiment [5] and in [6] was inactive. Moreover, the result (in experiment [7]; in [8]; in experiment [9]; in experiment [10]; in experiment [11]; in the experiment with KRT18 (gene 3875)) was inactive. Further, the result in [12], in [13], in experiment [14] and in experiment [15] was inactive.
On to `O=C(O)C(F)(F)C(F)(F)C(F)(F)C(F)(F)C(F)(F)C(F)(F)C(F)(F)C(F)(F)C(F)(F)C(F)(F)C(F)(F)C(F)(F)C(F)(F)F`, for which the outcome in [1], in experiment [2], in [3], in experiment [4], in experiment [5] and in experiment [6] was inactive. For the same molecule, the result (in [7]; in experiment [8]; in experiment [9]; in [10]; in experiment [11]; in the experiment with KRT18 (gene 3875)) was inactive. Also, the result in experiment [12], in experiment [13], in experiment [14] and in experiment [15] was inactive. Further, the AC50 was 1.68 µM (active) in experiment [4], 25.9 nM (active) in experiment [9] and 675 nM (active) in [12].
With `C=CC(F)(F)C(F)(F)C(F)(F)C(F)(F)C(F)(F)C(F)(F)C(F)(F)C(F)(F)C=C`, the result in experiment [1], in [2], in experiment [3], in [4], in experiment [5] and in experiment [6] was inactive. Further, the result in experiment [17], in experiment [7], in [8], in [9], in experiment [10] and in experiment [11] was inactive. Also, the result (in the experiment with KRT18 (gene 3875); in experiment [12]; in experiment [13]; in experiment [14]; in experiment [15]) was inactive.
Regarding `Cc1ccc(S(=O)(=O)OCC(F)(F)C(F)(F)C(F)(F)C(F)(F)C(F)(F)C(F)F)cc1`, the result in experiment [1], in experiment [2], in experiment [3], in [4], in [16] and in [5] was inactive. The result in [6], in experiment [17], in experiment [7], in [8], in [9] and in experiment [10] was inactive. The outcome (in experiment [11]; with KRT18 (gene 3875); in experiment [12]; in [13]; in [15]) was inactive. The AC50 in experiment [14] was 6.75 µM (active) and 3.49 µM (active).

The values above are taken from PubChem BioAssay (EPA / NIEHS).
